The source of these data is PubChem BioAssay (Tox21).

Where “and” joins values, the source holds several entries; their conditions need not be identical. Identical values can stand only once. Inconclusive results are not listed. The source holds several records for some structures; these can differ, active in one and inactive in another. Calls of active or inactive are those of the source. Unless noted, calls follow the shape of the dose curve; as a rule, active = well fitted curve in the direction sought with a large enough effect in the repeat runs; inconclusive = weak or mixed curves; inactive = no such curve, though single readings can be large; an effect the other way counts as inactive or inconclusive.

Assay [1] in a line: qHTS assay to test for compound auto fluorescence at 535 nm (green) in HEK293 cells (AID 720680).
A short description of assay [2]: qHTS assay to test for compound auto fluorescence at 460 nm (blue) in HEK293 cell free culture (AID 720681). The method in brief: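 Blue fluorescence (Ex 405/Em 460 nm, triamterene-equivalent) was read immediately after pin transfer of compound or DMSO into medium (DMEM, 10% FBS) without cells.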
A short description of assay [3]: qHTS assay to test for compound auto fluorescence at 535 nm (green) in HEK293 cell free culture (AID 720682). The method in brief: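 Steps: dispense DMEM/10% FBS into empty wells; pin in compound or DMSO; measure fluorescence at 485/535 nm. Values are fluorescein equivalents.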
Assay [4] is described as follows: qHTS assay to test for compound auto fluorescence at 590 nm (red) in HEK293 cell free culture (AID 720683). The method in brief: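 Red-channel autofluorescence of compounds in culture medium (DMEM, 10% FBS), no cells, measured at 540/590 nm. Rose Bengal sodium is the reference fluorophore for equivalence.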
Assay [5] can be described thus: qHTS assay to test for compound auto fluorescence at 590 nm (red) in HepG2 cell free culture (AID 720684). The gist of the method:
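No cells present: MEM + 10% FBS only. Compound pinned in, red label read (540/590 nm). Activity = fluorescence equivalent to Rose Bengal sodium.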

The nature of assay [6]: qHTS assay to test for compound auto fluorescence at 460 nm (blue) in HepG2 cell free culture (AID 720685). The gist of the method: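 Cell-free plates of MEM plus 10% FBS received 23 nL compound or DMSO vehicle; blue-channel (405/460 nm) intensity scored against triamterene as reference fluorophore.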
Assay [7] can be described thus: qHTS assay to test for compound auto fluorescence at 535 nm (green) in HepG2 cell free culture (AID 720686).
Assay [8] is described as follows: qHTS assay to test for compound auto fluorescence at 460 nm (blue) in HepG2 cells (AID 720687). The gist of the method:
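Blue-channel autofluorescence (Ex/Em 405/460 nm, triamterene-equivalent) was measured after 1 hr compound exposure at 37 C, 5% CO2. Cells were HepG2, plated overnight at 37 C in MEM plus 10% FBS.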

Assay [9] in a line: qHTS assay to identify small molecule antagonists of the glucocorticoid receptor (GR) signaling pathway - cell viability counter screen (AID 720693). Also: nearly all actives have a fitted effect of over 55% in size. Also: potency is read from the fitted curve at half-maximal effect.
Assay [10] can be described thus: qHTS assay for identifying genotoxic compounds that show differential cytotoxicity against isogenic chicken DT40 cell lines with known DNA damage response pathways - wild type cell line (AID 743012). Also: nearly all actives have a fitted effect of over 60% in size. Also: potency is read from the fitted curve at half-maximal effect. The method in brief: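 Cytotoxicity in repair-proficient parental chicken DT40 cells serves as the comparator for Rad54/Ku70- and Rev3-deficient lines. Cells were exposed to compounds for 40 h at 37 C/5% CO2, and ATP-based luminescence (CellTiter-Glo) measured viability.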

The nature of assay [11]: qHTS assay for identifying genotoxic compounds that show differential cytotoxicity against isogenic chicken DT40 cell lines with known DNA damage response pathways - Rev3 mutant cell line (AID 743014). Also: nearly all actives have a fitted effect of over 55% in size. Also: potency is read from the fitted curve at half-maximal effect.
Assay [12] is described as follows: qHTS assay for identifying genotoxic compounds that show differential cytotoxicity against isogenic chicken DT40 cell lines with known DNA damage response pathways - Rad54/Ku70 mutant cell line (AID 743015). Also: nearly all actives have a fitted effect of over 60% in size. Also: potency is read from the fitted curve at half-maximal effect.
A short description of assay [13]: qHTS assay to identify small molecule antagonists of the androgen receptor (AR) signaling pathway - cell viability counter screen (AID 743033; also: nearly all actives have a fitted effect of over 45% in size; also: potency is read from the fitted curve at half-maximal effect).
Assay [14] can be described thus: qHTS assay to identify small molecule antagonists of the androgen receptor (AR) signaling pathway using the MDA cell line - cell viability counter screen (AID 743041; also: nearly all actives have a fitted effect of over 45% in size; also: potency is read from the fitted curve at half-maximal effect). The gist of the method: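 Using the breast carcinoma line MDA-kb2 AR-luc, test chemicals were co-incubated with R1881 for 16 h; CellTiter-Fluor reagent, added at 15.5 h, provided a fluorescence measure of live cells.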

Assay [15] has as its target Androgen receptor (Homo sapiens) (UniProt P10275). Nature of the assay: qHTS assay to identify small molecule antagonists of the androgen receptor (AR) signaling pathway (AID 743035; active = well fitted inhibition curve with a large enough effect in the signal ratio in the repeat runs, not every such curve was filed as active; the % refers to the signal ratio; also: potency is read from the fitted curve at half-maximal effect). The method in brief: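 Steps: seed AR-UAS-bla GripTite HEK293 cells, incubate 4 h at 37C; pin in test compound, then add agonist R1881; incubate 16 h at 37C; add LiveBLAzer B/G FRET substrate, 2 h at room temperature; read fluorescence.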

Assay [16] shares this target. The assay can be described thus: qHTS assay to identify small molecule agonists of the androgen receptor (AR) signaling pathway (AID 743036; active = well fitted activation curve with a large enough effect in the signal ratio in the repeat runs, with a control signal flat, not every such curve was filed as active; the % refers to the signal ratio). The gist of the method:
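Reporter line: GeneBLAzer AR-UAS-bla-GripTite (HEK293). Steps: plate cells, 4 h rest, add compounds, 16 h at 37C, add LiveBLAzer B/G substrate, 2 h at RT, read fluorescence.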

Assay [17] has the same target. Nature of the assay: qHTS assay to identify small molecule agonists of the androgen receptor (AR) signaling pathway using the MDA cell line (AID 743040; also: nearly all actives have a fitted effect of over 20% in size). The gist of the method: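 Stable MMTV-luciferase reporter in MDA-kb2 cells; note the promoter carries GR as well as AR response elements. 16 h compound treatment, 37C, 0% CO2; ONE-Glo luminescence endpoint.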
For assay [18] the target is unchanged. Nature of the assay: qHTS assay to identify small molecule antagonists of the androgen receptor (AR) signaling pathway using the MDA cell line (AID 743042; also: nearly all actives have a fitted effect of over 55% in size; also: potency is read from the fitted curve at half-maximal effect). The method in brief:
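Antagonist mode: compounds plus R1881 agonist added to MDA-kb2 AR-luc cells, incubated 16 h at 37C. Luciferase reporter luminescence quantified, with multiplexed CellTiter-Fluor readout for cell viability.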
% is scaled to controls: 0 for no effect and ±100 for the full control effect.

Chain of Androgen receptor (Homo sapiens) (P10275 whole entry, looked up): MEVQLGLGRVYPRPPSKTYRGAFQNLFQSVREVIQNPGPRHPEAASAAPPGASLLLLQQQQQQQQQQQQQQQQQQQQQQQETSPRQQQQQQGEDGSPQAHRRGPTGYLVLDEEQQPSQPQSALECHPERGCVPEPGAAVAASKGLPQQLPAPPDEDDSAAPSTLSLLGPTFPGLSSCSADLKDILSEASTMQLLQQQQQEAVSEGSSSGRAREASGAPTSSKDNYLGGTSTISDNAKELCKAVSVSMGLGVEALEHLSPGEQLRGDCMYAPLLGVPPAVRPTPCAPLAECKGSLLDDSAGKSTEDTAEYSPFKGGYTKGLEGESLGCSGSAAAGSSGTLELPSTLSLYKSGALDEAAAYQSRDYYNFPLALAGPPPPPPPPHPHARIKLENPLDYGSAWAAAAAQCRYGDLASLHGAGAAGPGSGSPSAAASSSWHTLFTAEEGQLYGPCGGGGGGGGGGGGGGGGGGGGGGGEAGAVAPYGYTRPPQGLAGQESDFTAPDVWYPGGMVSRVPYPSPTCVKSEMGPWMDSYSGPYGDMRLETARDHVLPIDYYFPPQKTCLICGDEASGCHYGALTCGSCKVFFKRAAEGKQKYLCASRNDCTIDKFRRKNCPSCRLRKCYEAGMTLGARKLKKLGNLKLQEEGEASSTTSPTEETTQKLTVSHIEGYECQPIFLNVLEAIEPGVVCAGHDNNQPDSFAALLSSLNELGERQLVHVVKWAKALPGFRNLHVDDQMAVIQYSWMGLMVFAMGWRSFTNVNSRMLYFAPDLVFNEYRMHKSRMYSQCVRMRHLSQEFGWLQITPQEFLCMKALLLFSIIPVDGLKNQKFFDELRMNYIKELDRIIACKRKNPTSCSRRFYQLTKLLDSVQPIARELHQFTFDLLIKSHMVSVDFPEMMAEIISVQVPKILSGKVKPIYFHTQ

Turning to `CCC[CH2][Sn]([CH2]CCC)([CH2]CCC)[CH2]CCC`, the molecule was called inactive in assay [1], in assay [3], in [4] and in assay [5]. For the same molecule, the Potency entry in [2], in assay [6], in [7] and in assay [8] was “inactive” each time. The Potency was 54.9 µM (active) in [9]; 7.7 µM (active) in [10]; 21.7 µM (active) in assay [11]; 8.63 µM (active) in [12]; 43.6 µM (active) in assay [13]; 61.1 µM (active) in assay [14].

`CC(C)NCC(O)c1ccccc1Cl` (stereo unspecified): the molecule was classed as inactive in assay [1], in [3], in assay [4], in [5], in assay [16] and in assay [17]. In addition, the Potency result in assay [2], in [6], in assay [7], in assay [8], in assay [9] and in [10] was “inactive” each time. Moreover, the Potency result in assay [11], in assay [12], in assay [13], in [15], in [14] and in assay [18] was “inactive” throughout.

With `CCC(OC(C)=O)C(CC(C)NC)(c1ccccc1)c1ccccc1` (stereo unspecified), the molecule was called inactive in assay [1], in assay [3], in assay [4], in assay [5] and in assay [17]. Besides, the Potency result in assay [2], in assay [6], in assay [7], in assay [8], in assay [9] and in assay [13] was “inactive” each time. Further, the Potency in assay [10] was 7.76 µM (active); in assay [11] it was 15.5 µM (active); in [12], 15.5 µM (active); in assay [15], 49.4 µM (active); in [14] it was 27.5 µM (active); in assay [18], 21.9 µM (active).

As to `COc1ccc(Cc2nccc3cc(OC)c(OC)cc23)cc1OC`, the fluorescence, % of fluorescein in assay [1] is -0.0425% [at 18.6 µM] (inactive). Further, the fluorescence, % of fluorescent control in [2] was -0.0156% [at 18.6 µM] (inactive); in [4], -0.0177% [at 18.6 µM] (inactive); in assay [6], 0.0281% [at 18.6 µM] (inactive); in assay [8], -0.0587% [at 18.6 µM] (inactive). In assay [3], the activity change is -0.0465% [at 18.6 µM] (inactive). In assay [5], the fluorescence, % of Rose Bengal is -0.262% [at 18.6 µM] (inactive). In [7], the fluorescence, % of fluorescein control is -0.0438% [at 18.6 µM] (inactive). Besides, the Potency result in assay [9] and in [13] was “inactive” throughout. The Potency is 4.03 µM (active) in assay [10], 9.02 µM (active) in assay [11], 7.17 µM (active) in [12] and 9.02 µM (active) in assay [18]. The molecule was classed as inactive in assay [16] and in [17].

`CCCC[N+]1(C)CCCC1` (tested in a mixture with another compound): the result in assay [1], in assay [3], in assay [4] and in [5] was inactive. Also, the Potency entry in [2], in assay [6], in assay [7], in [8], in [9] and in assay [10] was “inactive” throughout. Further, the Potency entry in assay [11], in assay [12], in assay [13] and in [14] was “inactive” each time.

On to `C#CC1(O)CCCCC1`, for which the result in assay [1], in [3], in assay [4] and in assay [5] was inactive. The Potency entry in [2], in assay [6], in [7], in assay [8], in assay [9] and in assay [10] was “inactive” each time. In addition, the Potency result in assay [11], in assay [12], in [13] and in assay [14] was “inactive” in each case.

On to `Cc1nn(-c2cc(NS(C)(=O)=O)c(Cl)cc2Cl)c(=O)n1C(F)F`, for which the outcome in [1], in assay [3], in assay [4], in [5] and in assay [17] was inactive. For the same molecule, the Potency result in [2], in assay [6], in assay [7], in [8], in assay [9] and in assay [10] was “inactive” throughout. In addition, the Potency entry in assay [11], in assay [12], in [13], in assay [14] and in [18] was “inactive” each time.

Take `O=C1C[C@@H]2OCC=C3CN4CC[C@]56c7ccccc7N1[C@H]5[C@H]2[C@H]3C[C@H]46`: the molecule was classed as inactive in assay [1], in [3], in assay [4] and in [5]. In addition, the Potency entry in assay [2], in assay [6], in assay [7], in assay [8], in assay [9] and in assay [13] was “inactive” throughout. The Potency entry in [14] was “inactive”. Also, the Potency in assay [10] is 26.6 µM (active); in assay [11], “inactive and 26.6 µM (active)”; in [12] it was “inactive and 29.8 µM (active)”.

`O=Cc1ccccc1`: the outcome in [1], in [3], in assay [4] and in assay [5] was inactive. Further, the Potency result in assay [2], in [6], in [7], in assay [8], in assay [9] and in [10] was “inactive” each time. Moreover, the Potency entry in assay [11], in [12], in [13] and in [14] was “inactive” in each case.

Take `Cc1ccc(C)c2ccccc12`: the molecule was classed as inactive in [1], in assay [3], in [4], in assay [5], in [16] and in assay [17]. For the same molecule, the Potency entry in [2], in assay [6], in [7], in [8], in [9] and in assay [10] was “inactive” each time. Besides, the Potency result in [11], in assay [12], in assay [13], in assay [15], in assay [14] and in assay [18] was “inactive” throughout.

`Cc1ccn2nc(S(=O)(=O)Nc3c(F)cccc3F)nc2n1`: the molecule was called inactive in [1], in [3], in [4] and in assay [5]. The Potency entry in assay [2], in assay [6], in assay [7], in assay [8], in [9] and in assay [10] was “inactive” each time. Moreover, the Potency result in assay [11], in assay [12], in assay [13] and in assay [14] was “inactive” in each case.

With `CCCCCON=O`, the molecule was classed as inactive in assay [1], in assay [3], in [4] and in assay [5]. Further, the Potency result in assay [2], in assay [6], in assay [7], in assay [8], in assay [9] and in [10] was “inactive” throughout. Moreover, the Potency result in [11], in assay [12] and in [13] was “inactive” in each case.

In the case of `CN1[C@@H]2CC[C@H]1CC(O)C2` (stereo partly specified), the molecule was called inactive in assay [1], in [3], in [4] and in assay [5]. For the same molecule, the Potency result in assay [2], in [6], in [7], in assay [8], in [9] and in assay [10] was “inactive” in each case. Besides, the Potency result in assay [11], in [12], in [13] and in assay [14] was “inactive” each time.

Regarding `CC(=O)[O][Pb]([c]1ccccc1)([c]1ccccc1)[c]1ccccc1`, the outcome in [1], in [3], in assay [4], in [5] and in assay [17] was inactive. In addition, the Potency result in [2], in assay [6], in assay [7] and in [8] was “inactive” in each case. Further, the Potency in assay [9] was 0.776 µM (active); in assay [10], 0.154 µM (active); in assay [11], 0.122 µM (active); in assay [12], 0.122 µM (active); in assay [13], 0.549 µM (active); in [18], 0.611 µM (active).
